Our source for the inhibition values is ChEMBL document CHEMBL1961873, “Compounds: GSK PKIS; Assays: Nanosyn kinase panel” (2012).

Broadly, the inhibition is the change of the read-out against control, counted positive when it falls.

The structures appear in SMILES notation.

The subject of assay [1] is Proto-oncogene tyrosine-protein kinase receptor Ret (Homo sapiens), P07949 [Y791F]. The note with it: at 1 µM.
Assay [2] addresses Macrophage-stimulating protein receptor (Homo sapiens) (UniProt Q04912). The settings on record: at 0.1 µM.
Assay [3] has the same target. The settings on record: at 1 µM.
Assay [4] addresses Proto-oncogene tyrosine-protein kinase ROS (Homo sapiens) (UniProt P08922). The settings on record: at 0.1 µM.
The target is the same in assay [5]. The note with it: at 1 µM.
Assay [6] has as its target Proto-oncogene tyrosine-protein kinase Src (Homo sapiens) (UniProt P12931). The note with it: at 0.1 µM.
For assay [7] the target is unchanged. The settings on record: at 1 µM.
Assay [8] addresses Tyrosine-protein kinase Srms (Homo sapiens) (UniProt Q9H3Y6). The note with it: at 0.1 µM.
The target is the same in assay [9]. The settings on record: at 1 µM.
The target of assay [10] is Tyrosine-protein kinase SYK (Homo sapiens) (UniProt P43405). The settings on record: at 0.1 µM.
The target is the same in assay [11]. The settings on record: at 1 µM.
The target in assay [12] is T1, Tyrosine-protein kinase Tec (Homo sapiens) (UniProt P42680).
T1 sequence (whole entry): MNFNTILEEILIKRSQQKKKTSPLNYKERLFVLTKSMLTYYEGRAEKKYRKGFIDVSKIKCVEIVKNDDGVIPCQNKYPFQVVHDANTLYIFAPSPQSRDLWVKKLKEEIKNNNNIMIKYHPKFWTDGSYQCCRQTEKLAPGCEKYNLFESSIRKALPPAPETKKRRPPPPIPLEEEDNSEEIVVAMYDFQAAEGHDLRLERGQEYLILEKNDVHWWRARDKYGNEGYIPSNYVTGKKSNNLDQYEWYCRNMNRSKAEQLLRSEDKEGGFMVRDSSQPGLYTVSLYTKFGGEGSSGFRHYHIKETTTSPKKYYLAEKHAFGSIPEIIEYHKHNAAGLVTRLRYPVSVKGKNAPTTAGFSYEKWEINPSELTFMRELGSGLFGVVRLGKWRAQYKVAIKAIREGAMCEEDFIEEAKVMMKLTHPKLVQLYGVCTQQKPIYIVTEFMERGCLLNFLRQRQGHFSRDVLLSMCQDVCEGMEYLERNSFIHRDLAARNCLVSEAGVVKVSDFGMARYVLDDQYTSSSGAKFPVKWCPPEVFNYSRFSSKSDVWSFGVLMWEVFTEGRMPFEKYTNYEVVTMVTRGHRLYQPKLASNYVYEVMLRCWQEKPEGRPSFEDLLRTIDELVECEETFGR
The settings on record: at 0.1 µM.

Assay [13] has as its target T1, Tyrosine-protein kinase Tec (Homo sapiens). The note with it: at 1 µM.
Assay [14] addresses Angiopoietin-1 receptor (Homo sapiens) (UniProt Q02763). The settings on record: at 0.1 µM.
The target is the same in assay [15]. The note with it: at 1 µM.
Assay [16] has as its target T2, Non-receptor tyrosine-protein kinase TNK1 (Homo sapiens) (UniProt Q13470).
T2 sequence (whole entry): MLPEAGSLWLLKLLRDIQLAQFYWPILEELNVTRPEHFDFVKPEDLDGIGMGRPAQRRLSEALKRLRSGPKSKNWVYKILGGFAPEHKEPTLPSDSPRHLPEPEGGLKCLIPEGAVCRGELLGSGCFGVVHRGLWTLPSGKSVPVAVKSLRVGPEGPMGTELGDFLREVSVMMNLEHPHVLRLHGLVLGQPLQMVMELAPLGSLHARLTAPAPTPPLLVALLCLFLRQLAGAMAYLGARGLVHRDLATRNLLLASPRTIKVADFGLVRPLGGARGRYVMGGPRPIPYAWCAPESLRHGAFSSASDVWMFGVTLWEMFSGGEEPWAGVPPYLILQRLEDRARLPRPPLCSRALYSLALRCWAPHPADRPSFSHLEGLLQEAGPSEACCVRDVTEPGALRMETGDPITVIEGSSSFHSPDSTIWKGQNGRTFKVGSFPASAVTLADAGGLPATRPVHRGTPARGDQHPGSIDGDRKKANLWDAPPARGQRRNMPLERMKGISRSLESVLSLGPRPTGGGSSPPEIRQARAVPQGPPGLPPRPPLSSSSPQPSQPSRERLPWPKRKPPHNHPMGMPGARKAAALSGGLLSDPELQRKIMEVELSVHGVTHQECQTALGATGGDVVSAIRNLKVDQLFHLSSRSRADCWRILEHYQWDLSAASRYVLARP
The settings on record: at 0.1 µM.

The target of assay [17] is T2, Non-receptor tyrosine-protein kinase TNK1 (Homo sapiens). The settings on record: at 1 µM.
Assay [18] has as its target Activated CDC42 kinase 1 (Homo sapiens) (UniProt Q07912). The note with it: at 0.1 µM.
For assay [19] the target is unchanged. The note with it: at 1 µM.
Assay [20] has as its target High affinity nerve growth factor receptor (Homo sapiens) (UniProt P04629). The settings on record: at 0.1 µM.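 Also: each value is a mean of replicate percent inhibition readings against TRKA kinase.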

Proto-oncogene tyrosine-protein kinase ROS (Homo sapiens), sequence (P08922 whole entry): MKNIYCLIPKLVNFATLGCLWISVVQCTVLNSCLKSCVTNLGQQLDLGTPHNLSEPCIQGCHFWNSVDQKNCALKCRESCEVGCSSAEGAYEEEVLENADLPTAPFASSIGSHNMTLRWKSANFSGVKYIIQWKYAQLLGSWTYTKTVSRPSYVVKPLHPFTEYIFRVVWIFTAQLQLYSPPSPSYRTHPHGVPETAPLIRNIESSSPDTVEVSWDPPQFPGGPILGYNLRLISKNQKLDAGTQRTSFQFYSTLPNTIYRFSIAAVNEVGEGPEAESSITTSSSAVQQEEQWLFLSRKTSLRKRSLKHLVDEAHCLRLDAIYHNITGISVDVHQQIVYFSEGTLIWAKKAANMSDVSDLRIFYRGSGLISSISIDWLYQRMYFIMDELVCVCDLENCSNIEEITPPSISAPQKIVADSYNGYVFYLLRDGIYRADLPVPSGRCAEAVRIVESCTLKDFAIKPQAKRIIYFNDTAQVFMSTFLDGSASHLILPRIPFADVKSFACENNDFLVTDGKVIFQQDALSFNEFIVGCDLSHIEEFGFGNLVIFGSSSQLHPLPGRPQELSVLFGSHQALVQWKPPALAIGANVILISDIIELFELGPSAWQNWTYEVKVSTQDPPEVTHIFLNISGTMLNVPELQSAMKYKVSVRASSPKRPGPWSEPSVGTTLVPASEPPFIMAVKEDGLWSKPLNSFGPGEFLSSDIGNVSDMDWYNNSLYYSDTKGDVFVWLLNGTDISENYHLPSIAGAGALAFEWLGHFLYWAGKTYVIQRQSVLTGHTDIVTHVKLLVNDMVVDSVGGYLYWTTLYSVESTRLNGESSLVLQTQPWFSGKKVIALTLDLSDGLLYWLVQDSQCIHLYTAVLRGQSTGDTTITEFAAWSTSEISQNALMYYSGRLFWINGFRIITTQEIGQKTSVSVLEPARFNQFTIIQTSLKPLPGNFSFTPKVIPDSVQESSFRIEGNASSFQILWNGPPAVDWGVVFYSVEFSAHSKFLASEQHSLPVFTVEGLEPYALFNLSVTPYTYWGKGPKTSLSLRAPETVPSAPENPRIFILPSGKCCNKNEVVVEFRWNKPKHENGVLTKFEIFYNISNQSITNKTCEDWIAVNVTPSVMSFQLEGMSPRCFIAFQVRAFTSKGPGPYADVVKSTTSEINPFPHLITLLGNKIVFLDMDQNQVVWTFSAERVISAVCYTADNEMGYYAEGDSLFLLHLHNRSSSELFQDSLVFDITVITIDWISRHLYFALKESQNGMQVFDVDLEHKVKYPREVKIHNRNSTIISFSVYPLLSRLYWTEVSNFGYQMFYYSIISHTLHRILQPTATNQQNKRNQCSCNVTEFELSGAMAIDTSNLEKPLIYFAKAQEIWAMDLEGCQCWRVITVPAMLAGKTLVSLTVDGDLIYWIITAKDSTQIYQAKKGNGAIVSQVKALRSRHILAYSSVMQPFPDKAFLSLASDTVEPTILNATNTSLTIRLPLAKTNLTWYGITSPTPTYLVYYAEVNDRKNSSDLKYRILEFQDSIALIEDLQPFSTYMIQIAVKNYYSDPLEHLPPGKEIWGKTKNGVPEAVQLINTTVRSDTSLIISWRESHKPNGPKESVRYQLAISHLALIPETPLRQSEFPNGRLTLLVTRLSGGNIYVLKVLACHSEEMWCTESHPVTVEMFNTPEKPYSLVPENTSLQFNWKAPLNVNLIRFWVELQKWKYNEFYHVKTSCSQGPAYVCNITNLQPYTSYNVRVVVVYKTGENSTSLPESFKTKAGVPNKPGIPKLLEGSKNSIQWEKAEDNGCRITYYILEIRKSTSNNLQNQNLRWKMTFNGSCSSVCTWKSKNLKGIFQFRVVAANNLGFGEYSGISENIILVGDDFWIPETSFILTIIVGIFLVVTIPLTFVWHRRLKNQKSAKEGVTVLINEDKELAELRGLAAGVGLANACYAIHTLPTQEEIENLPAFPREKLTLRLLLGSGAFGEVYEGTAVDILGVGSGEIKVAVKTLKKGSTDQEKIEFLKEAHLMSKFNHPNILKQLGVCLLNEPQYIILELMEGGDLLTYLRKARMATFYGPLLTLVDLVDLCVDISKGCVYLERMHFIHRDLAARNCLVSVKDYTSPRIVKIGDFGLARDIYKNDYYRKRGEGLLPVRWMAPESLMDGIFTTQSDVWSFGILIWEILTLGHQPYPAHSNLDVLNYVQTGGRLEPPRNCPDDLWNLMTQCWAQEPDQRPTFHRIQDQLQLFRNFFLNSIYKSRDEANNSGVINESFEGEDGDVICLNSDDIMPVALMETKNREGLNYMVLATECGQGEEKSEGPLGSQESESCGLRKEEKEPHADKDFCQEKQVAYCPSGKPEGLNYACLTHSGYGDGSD
Proto-oncogene tyrosine-protein kinase Src (Homo sapiens), sequence (P12931 2-536 limits assumed): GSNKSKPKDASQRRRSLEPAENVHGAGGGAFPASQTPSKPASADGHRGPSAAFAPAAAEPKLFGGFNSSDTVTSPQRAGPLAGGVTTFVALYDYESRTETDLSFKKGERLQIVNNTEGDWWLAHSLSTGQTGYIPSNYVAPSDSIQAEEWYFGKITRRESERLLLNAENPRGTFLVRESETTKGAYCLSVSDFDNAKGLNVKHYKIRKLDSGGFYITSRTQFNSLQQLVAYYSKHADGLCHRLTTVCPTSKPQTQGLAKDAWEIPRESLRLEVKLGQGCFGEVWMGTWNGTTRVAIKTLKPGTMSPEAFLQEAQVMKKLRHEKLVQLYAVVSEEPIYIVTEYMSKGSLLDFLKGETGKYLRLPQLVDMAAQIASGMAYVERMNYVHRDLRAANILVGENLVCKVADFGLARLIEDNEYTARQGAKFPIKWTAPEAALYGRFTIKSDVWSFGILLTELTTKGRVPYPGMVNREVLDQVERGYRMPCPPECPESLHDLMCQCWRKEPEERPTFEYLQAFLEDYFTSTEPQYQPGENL
Angiopoietin-1 receptor (Homo sapiens), sequence (Q02763 whole entry): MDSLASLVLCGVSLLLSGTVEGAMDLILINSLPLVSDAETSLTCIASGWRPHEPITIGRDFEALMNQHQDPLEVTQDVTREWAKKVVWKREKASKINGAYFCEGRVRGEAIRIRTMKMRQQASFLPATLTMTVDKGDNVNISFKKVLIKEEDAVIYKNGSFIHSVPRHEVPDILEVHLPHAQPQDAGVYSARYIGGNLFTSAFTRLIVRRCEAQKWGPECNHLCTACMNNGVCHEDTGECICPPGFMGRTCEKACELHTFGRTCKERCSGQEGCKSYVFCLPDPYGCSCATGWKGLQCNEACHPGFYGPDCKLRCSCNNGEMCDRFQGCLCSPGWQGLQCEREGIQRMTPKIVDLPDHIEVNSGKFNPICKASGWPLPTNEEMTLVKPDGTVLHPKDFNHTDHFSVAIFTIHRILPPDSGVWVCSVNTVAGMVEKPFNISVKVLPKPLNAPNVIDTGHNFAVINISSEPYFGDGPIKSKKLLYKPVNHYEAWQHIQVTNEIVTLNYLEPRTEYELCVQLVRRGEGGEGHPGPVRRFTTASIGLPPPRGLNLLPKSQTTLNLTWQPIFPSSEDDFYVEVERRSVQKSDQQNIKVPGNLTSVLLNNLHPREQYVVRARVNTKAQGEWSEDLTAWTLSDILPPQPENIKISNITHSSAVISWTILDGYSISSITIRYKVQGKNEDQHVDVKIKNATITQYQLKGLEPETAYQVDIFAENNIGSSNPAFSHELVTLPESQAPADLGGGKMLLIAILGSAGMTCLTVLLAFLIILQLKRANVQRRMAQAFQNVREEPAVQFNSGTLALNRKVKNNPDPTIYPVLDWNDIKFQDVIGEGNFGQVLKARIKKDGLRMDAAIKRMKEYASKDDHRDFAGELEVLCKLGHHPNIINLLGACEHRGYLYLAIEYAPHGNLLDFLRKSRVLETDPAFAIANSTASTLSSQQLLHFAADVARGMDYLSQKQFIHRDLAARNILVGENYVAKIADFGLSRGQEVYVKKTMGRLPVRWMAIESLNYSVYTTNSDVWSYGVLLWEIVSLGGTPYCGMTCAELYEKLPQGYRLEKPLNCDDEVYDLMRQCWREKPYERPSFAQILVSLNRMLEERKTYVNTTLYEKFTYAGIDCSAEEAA
High affinity nerve growth factor receptor (Homo sapiens), sequence (P04629 33-796 limits assumed): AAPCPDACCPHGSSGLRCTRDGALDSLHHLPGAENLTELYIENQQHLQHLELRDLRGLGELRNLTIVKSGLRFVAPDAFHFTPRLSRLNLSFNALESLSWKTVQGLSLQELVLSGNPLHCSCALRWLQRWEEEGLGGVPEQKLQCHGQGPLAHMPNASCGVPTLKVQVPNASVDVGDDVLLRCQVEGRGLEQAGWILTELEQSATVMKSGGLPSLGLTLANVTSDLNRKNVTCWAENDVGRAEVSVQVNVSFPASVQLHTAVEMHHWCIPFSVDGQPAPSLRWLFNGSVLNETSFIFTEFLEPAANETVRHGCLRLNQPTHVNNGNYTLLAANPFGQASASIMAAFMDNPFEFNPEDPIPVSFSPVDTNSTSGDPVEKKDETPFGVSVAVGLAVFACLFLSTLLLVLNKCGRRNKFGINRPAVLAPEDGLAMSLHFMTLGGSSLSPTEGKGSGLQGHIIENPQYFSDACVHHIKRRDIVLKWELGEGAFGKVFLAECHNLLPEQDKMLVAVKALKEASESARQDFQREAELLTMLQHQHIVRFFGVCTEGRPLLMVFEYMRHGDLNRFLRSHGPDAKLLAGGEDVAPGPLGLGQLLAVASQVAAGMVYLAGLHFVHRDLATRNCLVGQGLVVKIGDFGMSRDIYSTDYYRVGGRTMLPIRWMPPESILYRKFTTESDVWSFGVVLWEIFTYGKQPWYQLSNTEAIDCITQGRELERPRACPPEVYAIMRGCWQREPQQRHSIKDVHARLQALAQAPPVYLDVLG

`CC(C)=Cc1cccc2c1/C(=N/Nc1ccc(S(N)(=O)=O)cc1)C(=O)N2`: the inhibition in assay [1] was 50.3%; in [2], 2.03%; in [3] it was 4.1%; in assay [4], -0.28%; in [5] it was 20%; in assay [6], 10.8%. The inhibition in assay [7] was 46.4%; in assay [8], 3.21%; in assay [9], 4.02%; in [10] it was 2.78%; in assay [11] it was -2.03%; in assay [12], 2.44%. Besides, the inhibition in [13] was determined as 10.1%; in [14], 0.37%; in assay [15] it was 3.74%; in [16], 9.88%; in assay [17] it was 65.6%; in assay [18], 0.01%. Further, the inhibition amounted to 2.76% in assay [19] and 6.87% in assay [20].
As for `CN(C)c1cc2c(Nc3ccc4nc(Cc5ccccc5)[nH]c4c3)ncnc2cn1`, the inhibition is 27.9% in assay [1]; 7.08% in assay [2]; 3.46% in assay [3]; 6.18% in assay [4]; 11.8% in assay [5]; -0.18% in assay [6]. The inhibition in assay [7] was 20.1%; in assay [8], 1.22%; in assay [9] it was 8.06%; in assay [10], -5.04%; in assay [11], 1.5%; in [12], 5.94%. Besides, the inhibition was 11.9% in assay [13]; 3.86% in assay [14]; 4.47% in assay [15]; 6.39% in assay [16]; 21% in assay [17]; 1.01% in [18]. Moreover, the inhibition was 4.65% in assay [19] and 4.28% in assay [20].
With `Fc1cccc(COc2ccc(Nc3ncnc4sc(-c5cccs5)cc34)cc2Cl)c1`, the inhibition was 2.09% in assay [1]; -5.24% in [2]; -0.08% in assay [3]; 5.26% in [4]; 4.79% in assay [5]; 2.2% in assay [6]. Besides, the inhibition in assay [7] is 2.77%; in assay [8], -1.04%; in assay [9] it was -1.24%; in assay [10], 0.32%; in assay [11], 1.01%; in assay [12] it was -0.73%. Also, the inhibition in assay [13] is 1.47%; in assay [14] it was 1.07%; in assay [15] it was 2.01%; in assay [16], 3.5%; in [17] it was 4.12%; in assay [18] it was -0.19%. The values for the inhibition in [19] and in assay [20] were 1.13% and 1.3%, respectively.
For `CCn1c(-c2nonc2N)nc2c(C#CC(C)(C)O)nc(OC[C@@H](N)c3ccccc3)cc21`, the inhibition in assay [1] was found to be 47.4%; in [2] it was 11.5%; in assay [3] it was 6.11%; in assay [4], 2.07%; in assay [5], 11.2%; in assay [6] it was 2.45%. Also, the inhibition in assay [7] was 0.1%; in [8] it was 1.94%; in assay [9], 5.92%; in assay [10] it was -1.58%; in assay [11], 1.52%; in assay [12], 1.68%. In addition, the inhibition was 6.92% in [13]; 1.25% in assay [14]; 10.4% in [15]; -2.6% in [16]; 2.87% in assay [17]; 0.28% in [18]. In addition, the inhibition is 5.21% in assay [19] and -0.3% in assay [20].
As to `CC(=O)Nc1cccc(C#Cc2cncnc2Nc2ccc(OCc3cccc(F)c3)c(Cl)c2)n1`, the inhibition in assay [1] is 13.9%; in assay [2], 0.21%; in [3] it was 0.21%; in assay [4], 2.41%; in [5], -0.69%; in [6], 2.96%. Further, the inhibition in assay [7] is 0.48%; in assay [8], 1.99%; in assay [9], 6.25%; in assay [10], 5.47%; in assay [11] it was -0.2%; in assay [12], -0.56%. For the same compound, the inhibition is 0.51% in [13]; -1.08% in assay [14]; 2.93% in [15]; -0.47% in assay [16]; 13.1% in assay [17]; -0.48% in [18]. The inhibition in assay [19] was 2.35%; in [20], -4.25%.
For the compound `O=C1NC(=O)C(c2ccccc2Cl)=C1Nc1cccc(O)c1`, the inhibition in [1] came out at 6.27%; in assay [2], 1.7%; in [3], 4.87%; in assay [4] it was 3.13%; in assay [5], 6.28%; in assay [6], 3.41%. Further, the inhibition in assay [7] was 7.83%; in assay [8], -0.89%; in assay [9], -2.12%; in [10], 0.85%; in assay [11], -0.68%; in assay [12], 3.78%. Also, the inhibition was 4.55% in assay [13]; 1.47% in [14]; 5.97% in assay [15]; 3.82% in [16]; 2.57% in [17]; 1.29% in assay [18]. The inhibition in assay [19] amounted to 3.26%; in assay [20], 4.19%.
